# Reference: PubChem BioAssay (Tox21)
# A number with no mark means an inactive call. Records with an inconclusive call do not appear. A call without a number means that no potency is given here. Activity calls are given as the source filed them. Calls follow the shape of the dose curve; as a rule, active = well fitted curve in the direction sought with a large enough effect in the repeat runs; inconclusive = weak or mixed curves; inactive = no such curve, though single readings can be large; an effect the other way counts as inactive or inconclusive.
# Experiments:
# [1] = qHTS RealTime-Glo MT Cell Viability Assay in HepG2 cells - 40 hour (AID 1224870); also: nearly all actives have a fitted effect of over 50% in size
# In short: (§1)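 Real-time viability: cells seeded at 600 per well together with NanoLuc and cell-permeant prosubstrate, compounds added after 5 h incubation. Luminescence tracked at 0, 8, 16, 24, 32 and 40 h of exposure.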
# [2] = A CellTox Green Cytotoxicity Assay to monitor cytotoxicity in HEK293 cells - 40 hour (AID 1224871); also: nearly all actives have a fitted effect of over 45% in size
# In short: (§2)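 HEK293 cells premixed with CellTox Green dye were seeded at 600 cells/well and left 5 h at 37 C/5% CO2 before pin transfer of 23 nL compound in DMSO. Fluorescence from dye bound to dead-cell DNA was read during 40 h treatment.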
# [3] = qHTS RealTime-Glo MT Cell Viability Assay in HEK293 cells - 16 hour (AID 1224872); also: nearly all actives have a fitted effect of over 50% in size; also: potency is read from the fitted curve at half-maximal effect
# In short: (§3)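 Assay medium contained NanoLuc luciferase plus cell-permeant prosubstrate, added with HEK293 cells at 600 cells/well. After 5 h at 37 C/5% CO2 compounds were added; plates stayed at 37 C for 40 h with serial luminescence reads.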
# [4] = qHTS RealTime-Glo MT Cell Viability Assay in HepG2 cells - 8 hour (AID 1224873); also: nearly all actives have a fitted effect of over 55% in size
# In short: as §1
# [5] = qHTS RealTime-Glo MT Cell Viability Assay in HEK293 cells - 40 hour (AID 1224874); conditions: RealTime-Glo luminescence; max response: hits give low values; also: nearly all actives have a fitted effect of over 50% in size; also: potency is read from the fitted curve at half-maximal effect
# In short: (§4)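 HEK293 cells mixed with RealTime-Glo reagents (NanoLuc plus cell-permeant prosubstrate) at 600 cells/well, preincubated 5 h at 37 C/5% CO2, then given 23 nL compound in DMSO. Nonlytic luminescence from viable cells was read at 0, 8, 16, 24, 32 and 40 h.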
# [6] = A CellTox Green Cytotoxicity Assay to monitor cytotoxicity in HEK293 cells - 24 hour (AID 1224875); also: series mostly up to about 77 µM; nearly all actives have a fitted effect of over 45% in size
# In short: as §2
# [7] = A CellTox Green Cytotoxicity Assay to monitor cytotoxicity in HepG2 cells - 16 hour (AID 1224876); also: nearly all actives have a fitted effect of over 45% in size
# In short: (§5)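 HepG2 cells were seeded together with the CellTox Green dye at 600 cells/well, left 5 h at 37 C/5% CO2, then given compounds in DMSO. Fluorescence from dye bound to dead-cell DNA was read repeatedly over 40 h of treatment at 37 C.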
# [8] = qHTS RealTime-Glo MT Cell Viability Assay in HepG2 cells - 32 hour (AID 1224877); also: nearly all actives have a fitted effect of over 55% in size
# In short: (§6)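 qHTS, HepG2, 600 cells/well, RealTime-Glo (NanoLuc + prosubstrate) added with cells; 5 h preincubation; DMSO compound addition; 37 C; luminescence at 0/8/16/24/32/40 h.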
# [9] = A CellTox Green Cytotoxicity Assay to monitor cytotoxicity in HepG2 cells - 24 hour (AID 1224878); also: nearly all actives have a fitted effect of over 45% in size
# In short: as §5
# [10] = A CellTox Green Cytotoxicity Assay to monitor cytotoxicity in HepG2 cells - 40 hour (AID 1224879); also: nearly all actives have a fitted effect of over 40% in size
# In short: as §5
# [11] = qHTS RealTime-Glo MT Cell Viability Assay in HEK293 cells - 0 hour (AID 1224880)
# In short: as §4
# [12] = A CellTox Green Cytotoxicity Assay to monitor cytotoxicity in HepG2 cells - 0 hour (AID 1224882); also: nearly all actives have a fitted effect of over 35% in size
# In short: as §5
# [13] = A CellTox Green Cytotoxicity Assay to monitor cytotoxicity in HepG2 cells - 32 hour (AID 1224883); also: nearly all actives have a fitted effect of over 50% in size
# In short: as §5
# [14] = A CellTox Green Cytotoxicity Assay to monitor cytotoxicity in HEK293 cells - 8 hour (AID 1224884); also: nearly all actives have a fitted effect of over 35% in size
# In short: as §2
# [15] = qHTS RealTime-Glo MT Cell Viability Assay in HepG2 cells - 16 hour (AID 1224885); also: nearly all actives have a fitted effect of over 50% in size
# In short: as §6
# [16] = qHTS RealTime-Glo MT Cell Viability Assay in HEK293 cells - 8 hour (AID 1224887)
# In short: as §4
# [17] = A CellTox Green Cytotoxicity Assay to monitor cytotoxicity in HEK293 cells - 16 hour (AID 1224888); also: nearly all actives have a fitted effect of over 35% in size
# In short: as §2
# [18] = qHTS RealTime-Glo MT Cell Viability Assay in HepG2 cells - 0 hour (AID 1224889); also: nearly all actives have a fitted effect of over 50% in size
# In short: as §6
# [19] = A CellTox Green Cytotoxicity Assay to monitor cytotoxicity in HEK293 cells - 32 hour (AID 1224881); also: nearly all actives have a fitted effect of over 40% in size
# In short: as §2
# [20] = qHTS RealTime-Glo MT Cell Viability Assay in HEK293 cells - 24 hour (AID 1224886); also: nearly all actives have a fitted effect of over 50% in size; also: potency is read from the fitted curve at half-maximal effect
# In short: as §3
structure (smiles),measurement,setting,value
CC(C)CCCCCOC(=O)CS,Potency,[1],inactive
same,Potency,[2],inactive
same,Potency,[3],inactive
same,outcome,[4],inactive
same,max response,[5],4.02%
same,Potency,[6],inactive
same,Potency,[7],inactive
same,Potency,[8],inactive
same,Potency,[9],inactive
same,Potency,[10],inactive
same,Potency,[11],inactive
same,Potency,[12],inactive
same,Potency,[13],inactive
same,Potency,[14],inactive
same,outcome,[15],inactive
same,Potency,[16],inactive
same,Potency,[17],inactive
same,Potency,[18],inactive
C[Si](C)(C)O[Si](C)(C)O[Si](C)(C)C,Potency,[1],inactive
same,Potency,[2],inactive
same,Potency,[3],inactive
same,outcome,[4],inactive
same,max response,[5],7.13%
same,Potency,[6],inactive
same,Potency,[7],inactive
same,Potency,[8],inactive
same,Potency,[9],inactive
same,Potency,[10],inactive
same,Potency,[11],inactive
same,Potency,[19],inactive
same,Potency,[12],inactive
same,Potency,[13],inactive
same,outcome,[15],inactive
same,Potency,[20],inactive
same,Potency,[16],inactive
same,Potency,[17],inactive
same,Potency,[18],inactive
CC(C)CCCCCCCOC(=O)c1ccc(C(=O)OCCCCCCCC(C)C)c(C(=O)OCCCCCCCC(C)C)c1,Potency,[1],inactive
same,Potency,[2],inactive
same,Potency,[3],inactive
same,outcome,[4],inactive
same,max response,[5],11.4%
same,Potency,[6],inactive
same,Potency,[7],inactive
same,Potency,[8],inactive
same,Potency,[9],inactive
same,Potency,[10],inactive
same,Potency,[11],inactive
same,Potency,[19],inactive
same,Potency,[12],inactive
same,Potency,[13],inactive
same,Potency,[14],inactive
same,Potency,[20],inactive
same,Potency,[16],inactive
same,Potency,[17],inactive
same,Potency,[18],inactive
CCCCC(CC)COCCC#N (stereo unspecified),Potency,[1],inactive
same,Potency,[2],inactive
same,Potency,[3],inactive
same,outcome,[4],inactive
same,max response,[5],12.6%
same,Potency,[6],inactive
same,Potency,[7],inactive
same,Potency,[8],inactive
same,Potency,[9],inactive
same,Potency,[10],inactive
same,Potency,[11],inactive
same,Potency,[19],inactive
same,Potency,[12],inactive
same,Potency,[13],inactive
same,outcome,[15],inactive
same,Potency,[20],inactive
same,Potency,[16],inactive
same,Potency,[17],inactive
same,Potency,[18],inactive
Cc1ccc(NC=O)c(C)c1,Potency,[1],inactive
same,Potency,[2],inactive
same,Potency,[3],inactive
same,outcome,[4],inactive
same,max response,[5],4.39%
same,Potency,[6],inactive
same,Potency,[7],inactive
same,Potency,[8],inactive
same,Potency,[9],inactive
same,Potency,[10],inactive
same,Potency,[19],inactive
same,Potency,[12],inactive
same,Potency,[13],inactive
same,Potency,[14],inactive
same,outcome,[15],inactive
same,Potency,[20],inactive
same,Potency,[16],inactive
same,Potency,[17],inactive
same,Potency,[18],inactive
C=CC(O)CCCCC (stereo unspecified),Potency,[1],inactive
same,Potency,[2],inactive
same,Potency,[3],inactive
same,outcome,[4],inactive
same,max response,[5],0.0439%
same,Potency,[6],inactive
same,Potency,[7],inactive
same,Potency,[8],inactive
same,Potency,[9],inactive
same,Potency,[10],inactive
same,Potency,[19],inactive
same,Potency,[12],inactive
same,Potency,[13],inactive
same,Potency,[14],inactive
same,outcome,[15],inactive
same,Potency,[20],inactive
same,Potency,[16],inactive
same,Potency,[17],inactive
same,Potency,[18],inactive
CCCOC(C)=O,Potency,[1],inactive
same,Potency,[2],inactive
same,Potency,[3],inactive
same,outcome,[4],inactive
same,max response,[5],-1.95%
same,Potency,[6],inactive
same,Potency,[7],inactive
same,Potency,[8],inactive
same,Potency,[9],inactive
same,Potency,[10],inactive
same,Potency,[19],inactive
same,Potency,[12],inactive
same,Potency,[13],inactive
same,Potency,[14],inactive
same,outcome,[15],inactive
same,Potency,[20],inactive
same,Potency,[16],inactive
same,Potency,[17],inactive
same,Potency,[18],inactive
Clc1cc(Cl)c2c(c1)N=C1CCCCCN1C2,Potency,[1],inactive
same,Potency,[2],inactive
same,Potency,[3],21.3 µM (active)
same,outcome,[4],inactive
same,Potency,[5],23.9 µM (active)
same,Potency,[6],inactive
same,Potency,[7],inactive
same,Potency,[8],inactive
same,Potency,[9],inactive
same,Potency,[10],inactive
same,Potency,[11],inactive
same,Potency,[19],inactive
same,Potency,[12],inactive
same,Potency,[13],inactive
same,Potency,[14],inactive
same,Potency,[20],19 µM (active)
same,Potency,[17],inactive
same,Potency,[18],inactive
CCOC(C)OCC,Potency,[1],inactive
same,Potency,[2],inactive
same,Potency,[3],inactive
same,outcome,[4],inactive
same,max response,[5],-0.223%
same,Potency,[6],inactive
same,Potency,[7],inactive
same,Potency,[8],inactive
same,Potency,[9],inactive
same,Potency,[10],inactive
same,Potency,[11],inactive
same,Potency,[19],inactive
same,Potency,[12],inactive
same,Potency,[13],inactive
same,Potency,[20],inactive
same,Potency,[16],inactive
same,Potency,[18],inactive
O=C(C1CCCCC1)N1CC(=O)N2CCCc3ccccc3C2C1 (stereo unspecified),Potency,[1],inactive
same,Potency,[2],inactive
same,Potency,[3],inactive
same,outcome,[4],inactive
same,max response,[5],-23.1%
same,Potency,[6],inactive
same,Potency,[7],inactive
same,Potency,[8],inactive
same,Potency,[9],inactive
same,Potency,[10],inactive
same,Potency,[11],inactive
same,Potency,[19],inactive
same,Potency,[12],inactive
same,Potency,[13],inactive
same,outcome,[15],inactive
same,Potency,[20],inactive
same,Potency,[16],inactive
same,Potency,[17],inactive
same,Potency,[18],inactive
Nc1ccc(C(=O)Oc2ccccc2)c(O)c1,Potency,[1],inactive
same,Potency,[2],inactive
same,Potency,[3],inactive
same,outcome,[4],inactive
same,max response,[5],-15.9%
same,Potency,[6],inactive
same,Potency,[7],inactive
same,Potency,[8],inactive
same,Potency,[9],inactive
same,Potency,[10],inactive
same,Potency,[11],inactive
same,Potency,[19],inactive
same,Potency,[12],inactive
same,Potency,[13],inactive
same,Potency,[14],inactive
same,Potency,[16],inactive
same,Potency,[17],inactive
same,Potency,[18],inactive
O=C(O)c1ccc2cc(O)ccc2c1,Potency,[1],inactive
same,Potency,[2],inactive
same,Potency,[3],inactive
same,outcome,[4],inactive
same,max response,[5],-17.3%
same,Potency,[6],inactive
same,Potency,[7],inactive
same,Potency,[8],inactive
same,Potency,[9],inactive
same,Potency,[10],inactive
same,Potency,[11],inactive
same,Potency,[12],inactive
same,Potency,[13],inactive
same,Potency,[14],inactive
same,outcome,[15],inactive
same,Potency,[20],inactive
same,Potency,[16],inactive
same,Potency,[17],inactive
same,Potency,[18],inactive
C[C@H]1C[C@H]2[C@@H]3CCC4=CC(=O)C=C[C@]4(C)[C@@]3(F)[C@@H](O)C[C@]2(C)[C@@]1(O)C(=O)COP(=O)(O)O,Potency,[1],inactive
same,Potency,[2],inactive
same,Potency,[3],inactive
same,outcome,[4],inactive
same,max response,[5],-11.1%
same,Potency,[6],inactive
same,Potency,[7],inactive
same,Potency,[8],inactive
same,Potency,[9],inactive
same,Potency,[11],inactive
same,Potency,[19],inactive
same,Potency,[12],inactive
same,Potency,[13],inactive
same,Potency,[14],inactive
same,outcome,[15],inactive
same,Potency,[20],inactive
same,Potency,[16],inactive
same,Potency,[17],inactive
